In PubChem BioAssay AID588511 (Johns Hopkins Ion Channel Center, 2011):
Out of some 310,000 compounds screened, about 3,600 (1.2%) were called active. The sample holds actives, similar compounds and a random draw of the others, so the mix is not that of the screen.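 Rule for the calls: active = ratio plate-corrected score three or more library SD toward inhibition, starting fluorescence score within five deviations; inactive = the rest.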

target: Anoctamin-1 (Mus musculus) (UniProt Q8BHY3); assay: TMEM16A chloride channel inhibitors, primary screen, cell-based, HTS (AID 588511); settings: HEK293 TMEM16A/YFP iodide influx fluorescence, ionomycin; at 10 µM;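 for normalized B-score (activity score, 25-100; higher = stronger inhibition): score derived from kinetic fluorescence span divided by baseline fluorescence per well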
Sequence (Q8BHY3 whole entry, looked up): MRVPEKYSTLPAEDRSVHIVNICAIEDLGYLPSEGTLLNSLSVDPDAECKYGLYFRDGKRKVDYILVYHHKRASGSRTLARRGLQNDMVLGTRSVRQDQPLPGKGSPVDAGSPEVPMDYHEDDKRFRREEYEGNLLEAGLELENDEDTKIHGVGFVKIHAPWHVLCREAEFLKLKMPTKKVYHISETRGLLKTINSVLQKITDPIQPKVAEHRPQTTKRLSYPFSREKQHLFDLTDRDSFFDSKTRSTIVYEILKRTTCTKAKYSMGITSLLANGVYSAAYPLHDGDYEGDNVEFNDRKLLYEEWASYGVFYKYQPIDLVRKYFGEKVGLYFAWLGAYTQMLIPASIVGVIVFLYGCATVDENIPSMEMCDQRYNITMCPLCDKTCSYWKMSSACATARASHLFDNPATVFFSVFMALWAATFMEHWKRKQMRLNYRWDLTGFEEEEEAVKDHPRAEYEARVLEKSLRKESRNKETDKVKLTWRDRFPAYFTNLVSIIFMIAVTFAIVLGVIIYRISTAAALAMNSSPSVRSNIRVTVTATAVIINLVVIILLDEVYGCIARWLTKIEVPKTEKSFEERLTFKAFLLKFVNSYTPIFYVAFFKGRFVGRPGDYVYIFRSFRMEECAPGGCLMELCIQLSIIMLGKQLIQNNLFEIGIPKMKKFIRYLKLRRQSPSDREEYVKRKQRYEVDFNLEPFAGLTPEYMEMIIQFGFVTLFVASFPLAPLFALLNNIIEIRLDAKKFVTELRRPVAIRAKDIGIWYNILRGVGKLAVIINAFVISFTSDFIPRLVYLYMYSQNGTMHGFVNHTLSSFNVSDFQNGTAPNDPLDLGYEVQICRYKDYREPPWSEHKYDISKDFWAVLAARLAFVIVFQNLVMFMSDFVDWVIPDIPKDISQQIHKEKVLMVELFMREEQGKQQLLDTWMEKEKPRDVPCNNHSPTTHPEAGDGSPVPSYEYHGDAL

Row | SMILES | normalized B-score (activity score, 25-100; higher = stronger inhibition)
1 | COc1cccc(-n2c(=O)c3c(C)c(C(=O)N(C)C)sc3n(CC(=O)NCCc3ccc(OC)c(OC)c3)c2=O)c1 | inactive
2 | CCNC(=O)CSc1nc(-c2ccccc2)cs1 | inactive
3 | CCCCn1c(SCc2ncc(-c3ccccc3)o2)nc2cc(S(N)(=O)=O)ccc21 | 25 (active)
4 | CCCC(C)n1[nH]c(=O)c2c(C)cc(C)nc21 (centres undefined) | inactive
5 | CCN1CCN(c2cc3nc(C)n(Cc4ccccc4)c(=O)c3cc2NC(=O)c2ccccc2F)CC1 | inactive
6 | Cn1nnnc1SCC(=O)Nc1nc2ccccc2s1 | inactive
7 | CCC(C)(C)c1ccc(OCC(=O)N(C)C)c(C(C)(C)CC)c1 | 100 (active)
8 | Cc1cc(N=Nc2ccc3ccccc3c2)ccc1O | inactive
9 | CC(C)(C)C(=O)/C(C#N)=C/c1ccc(O)cc1 | 25 (active)
10 | COc1ccc(C(=O)CCc2ccccc2O)c(OC)c1 | inactive
11 | COc1ccc(-c2nnc(NC(=O)CS(=O)(=O)c3ccc(Cl)cc3)o2)c(OC)c1 | inactive
12 | O=C(CCCN1CCc2[nH]c3ccc(F)cc3c2C1)c1ccc(F)cc1 | inactive
13 | Nc1nonc1-n1nnc(C(=O)N/N=C/c2cc(Br)ccc2O)c1CSC1=NCCS1 | inactive
14 | COc1ccc(C(=O)COC(=O)CNC(=O)c2cccs2)cc1Br | inactive
15 | O=C1CC(c2ccccc2)=NN1c1ccc([N+](=O)[O-])cc1 | 100 (active)
16 | COCCNS(=O)(=O)c1cc(Br)ccc1OC | inactive
17 | COCCn1c(=O)[nH]c(=O)c2cc(C(=O)c3cc(OC)ccc3O)cnc21 | inactive
18 | C[C@@H]1C[C@@H]2O[C@H]2/C=C\C=C\C(=O)Cc2c(Cl)c(O)cc(O)c2C(=O)O1 | inactive
19 | S=C(NCc1ccco1)Nc1ccc2c(c1)OCCO2 | inactive
20 | COc1cccc(CNCCc2c[nH]c3ccccc23)c1OCc1ccccc1F | 100 (active)
21 | Cc1cccc(-c2c(NC(=O)c3ccco3)oc3ccc(Cl)cc3c2=O)c1 | inactive
22 | Cc1ccc(C)n1-c1ccncc1 | inactive
23 | CC(c1ccccn1)N(CCN(C)C)C(=S)Nc1ccccc1F (centres undefined) | inactive
24 | COC(=O)c1ccccc1NC(=O)c1ccccc1NS(C)(=O)=O | inactive
25 | COc1ccc(-n2c(C)cc(C(=O)COC(=O)c3cc(OC)c(OC)cc3NC(=O)c3cccs3)c2C)cc1 | inactive
26 | Clc1ccc(-c2nc3ccccn3c2CN2CCSCC2)cc1 | inactive
27 | O=[N+]([O-])C(=c1ccc2c(c1)N1C3=C(CCCC3)CC3CCCCC31N=2)[N+](=O)[O-] (centres undefined) | inactive

Row | SMILES | normalized B-score (activity score, 25-100; higher = stronger inhibition)
28 | Cc1nc(SC(C)C)[nH]c(=O)c1Cc1ccccc1 | inactive
29 | COc1ccc(F)cc1C(=O)C1CCCN(C(=O)CCc2ccccn2)C1 (centres undefined) | inactive
30 | COc1ccccc1C(=O)Nc1ccccc1C(=O)Nc1ccccc1 | inactive
31 | Cc1ccc([C@@H]2CC=C(C(=O)O)[C@H](c3cccc(Cl)c3)N2S(=O)(=O)c2ccc(C)cc2)cc1 | inactive
32 | NC(=O)C1=C[C@@H](c2ccc3c(c2)OCO3)C[C@@H](OCCCCO)O1 | inactive
33 | COc1ccc(C(=O)NNC(=S)NC(=O)c2ccccc2)cc1 | inactive
34 | CCN1CC=C2C(C#N)=C(N)C(C#N)(C#N)[C@H](c3ccoc3)[C@H]2C1 | inactive
35 | CCn1ccnc1CN(C)C(=O)c1cc(COc2ccc(-n3cncn3)cc2)on1 | inactive
36 | Cc1ccc(S(=O)(=O)NCc2csc(C)n2)c(C)c1 | inactive
37 | Cc1ccc(F)cc1NC(=O)Cc1nn(C)c(=O)c2ccccc12 | 100 (active)
38 | CCOC(=O)N1CCN(C(=O)c2ccc(S(=O)(=O)Nc3cccc(C(F)(F)F)c3)cc2)CC1 | inactive
39 | COc1cc(C(=O)N(C)Cc2cccc(OC)c2OC)ccc1OCC(=O)Nc1cccc(C(F)(F)F)c1 | 100 (active)
40 | S=C(Nc1cccc(Cl)c1)Nc1ccc2c(c1)OCCO2 | inactive
41 | S=C(NCc1ccc(Cl)cc1)NC12CC3CC(CC(C3)C1)C2 | 100 (active)
42 | CC(C)OCCCNC(=O)c1cc(Sc2ccc(F)cc2)nc2ccccc12 | inactive
43 | Cc1cccc(-c2nc(CS(=O)CC(=O)NC(C)CCc3ccccc3)c(C)o2)c1 (centres undefined) | inactive
44 | COc1ccc(C(=O)N2CCCCC2C(=O)Nc2ccc(-n3nc(C)cc3C)cc2)o1 (centres undefined) | inactive
45 | COCCCNC(=O)c1ccc(CNS(=O)(=O)c2ccc(NC(C)=O)cc2)cc1 | inactive
46 | CN1C(CC(=O)Nc2ccc(Br)cc2)c2ccccc2CC1(C)C (centres undefined) | inactive
47 | CCNC(=O)NNC(=O)C1CC(c2cccs2)=NO1 (centres undefined) | inactive
48 | COc1cccc(-n2c(SCC(=O)NC3CCCCC3)nc3n[nH]c(C)c3c2=N)c1 | inactive
49 | Cc1c(C(=O)OC(C)C)sc(NC(=O)c2cccnc2)c1C#N | 100 (active)
50 | CN(CC(O)COc1ccc(S(=O)(=O)N2CCOCC2)cc1Cl)C1CCCCC1 (centres undefined) | inactive
51 | O=c1ccc2cc(S(=O)(=O)NCCCc3ccccc3)ccc2[nH]1 | inactive
52 | O=C(Nc1cccc(Cl)c1Cl)c1ccccc1NC(=O)C1CC=CCC1C(=O)O (centres undefined) | inactive
53 | Cc1ccc(-c2noc(CSc3nnc(-c4cccs4)n3C)n2)cc1 | inactive
54 | CC1(C)O[C@@H]2CC3C4C[C@H](F)C5=CC(=O)C=CC5(C)C4C(O)CC3(C)[C@]2(C(=O)CO)O1 (some centres undefined) | inactive
